# Measured values as given in the antibiotic and cytotoxicity screens of Wong et al. (2023).
# The campaign covered roughly 39,000 compounds. About 1,500 (3.8%) were called active. This is one part of a sample in which actives are shown more often than they occur.
# System: HSkMC (human skeletal muscle cells)
# Assay: cytotoxicity call (relative viability < 0.9)
# Details: 10 µM
row,Compound,cytotoxicity call
1,COc1ccc(S(=O)(=O)Nc2ccc3c(c2)C(=O)N([C@@H](C)CO)C[C@H](C)[C@H](CN(C)Cc2ccc(C(F)(F)F)cc2)OCCCC[C@H](C)O3)cc1,active
2,C[C@@H]1CN([C@H](C)CO)C(=O)c2cc(NC(=O)Nc3ccccc3)ccc2O[C@@H]1CN(C)C(=O)Nc1ccc(C(F)(F)F)cc1,inactive
3,CCc1cccc(NC(=O)O[C@H]2[C@H](OC(=O)Nc3ccccc3-c3ccccc3)[C@H](OC(=O)Nc3ccccc3-c3ccccc3)[C@@H](OC)O[C@@H]2CO)c1,inactive
4,CCS(=O)(=O)NCC[C@H]1CC[C@@H](NS(=O)(=O)c2ccccc2C)[C@@H](CO)O1,inactive
5,O=C(CN1CCOCC1)N[C@H]1CC[C@H](CCNC(=O)C2CCCCC2)O[C@@H]1CO,inactive
6,C[C@H](CO)N1C[C@H](C)[C@@H](CN(C)S(=O)(=O)c2cccs2)OCCCC[C@H](C)Oc2ccc(NC(=O)Nc3ccc(C(F)(F)F)cc3)cc2C1=O,inactive
7,COc1ccc(S(=O)(=O)Nc2ccc3c(c2)C(=O)N([C@@H](C)CO)C[C@H](C)[C@@H](CN(C)Cc2ccc(-c4ccccc4)cc2)O3)cc1,inactive
8,CO[C@@H]1CN(C)C(=O)c2ccc(NC(=O)Nc3ccccc3)cc2OC[C@@H](C)N(C(=O)CN(C)C)C[C@H]1C,inactive
9,C[C@H](CO)N1C[C@H](C)[C@@H](CN(C)CC2CC2)OCCCC[C@H](C)Oc2ccc(NC(=O)Nc3ccc(C(F)(F)F)cc3)cc2C1=O,inactive
10,Cc1cc2c(cc1C)N[C@@H](CC(N)=O)C(=O)N2,inactive
11,C[C@@H]1CN([C@@H](C)CO)C(=O)Cc2cc(NS(C)(=O)=O)ccc2O[C@@H]1CN(C)Cc1ccc(C(F)(F)F)cc1,inactive
12,O=C1C=CC(=O)N1,active
13,C[C@H]1CN([C@@H](C)CO)C(=O)Cc2cc(NS(=O)(=O)c3cn(C)cn3)ccc2O[C@@H]1CN(C)S(=O)(=O)c1ccc(Cl)cc1,inactive
14,CC[C@@H](C)CCCCC(=O)N[C@@H](CCN)C(=O)N[C@H](C(=O)N[C@@H](CCN)C(=O)N[C@H]1CCNC(=O)[C@H]([C@@H](C)O)NC(=O)[C@H](CCN)NC(=O)[C@H](CCN)NC(=O)[C@H](CC(C)C)NC(=O)[C@@H](Cc2ccccc2)NC(=O)[C@@H](CCN)NC1=O)[C@@H](C)O,inactive
15,CC1(C)CNCC(=O)NC1,inactive
16,C[C@@H]1CCCCO[C@H](CN(C)Cc2ccccc2)[C@H](C)CN([C@@H](C)CO)C(=O)c2cc(NC(=O)Nc3ccc(C(F)(F)F)cc3)ccc2O1,active
17,O=C(NCCCN1CCOCC1)Nc1ccc(Cc2ccc(NC(=O)NCCCN3CCOCC3)cc2)cc1,inactive
18,COc1ccc(S(=O)(=O)Nc2ccc3c(c2)C(=O)N([C@@H](C)CO)C[C@H](C)[C@H](CN(C)Cc2ccc(Cl)c(Cl)c2)OCCCC[C@@H](C)O3)cc1,active
19,C[C@H](CO)N1C[C@H](C)[C@@H](CN(C)Cc2ccccc2)OCc2ccccc2-c2c(n(C)c3ccccc23)C1=O,inactive
20,Cc1ccc(S(=O)(=O)Nc2ccc3c(c2)C(=O)N([C@@H](C)CO)C[C@H](C)[C@@H](CN(C)C(=O)Nc2cccc4ccccc24)OCCCC[C@@H](C)O3)cc1,inactive
21,C[C@H]1CN([C@@H](C)CO)C(=O)c2cc(NC(=O)CCCN(C)C)ccc2O[C@H]1CN(C)C(=O)NC1CCCCC1,inactive
22,C[C@@H]1CCCCO[C@H](CN(C)S(=O)(=O)c2ccc(F)cc2)[C@H](C)CN([C@@H](C)CO)C(=O)c2cc(NS(=O)(=O)c3ccc(Cl)cc3)ccc2O1,inactive
23,C[C@H]1CCCCO[C@@H](CN(C)CC2CCCCC2)[C@@H](C)CN([C@@H](C)CO)C(=O)c2cc(NC(=O)Nc3cccc4ccccc34)ccc2O1,inactive
24,O=C(CCCCCCC(=O)Nc1ccc([C@H]2O[C@@H](CN3CCCCCCC3)C[C@H](c3ccccc3)O2)cc1)NO,inactive
25,CCCN(C)C[C@H]1OCCCC[C@@H](C)Oc2ccc(NC(=O)C3CCCCC3)cc2C(=O)N([C@H](C)CO)C[C@@H]1C,inactive
26,COc1c(O)cc2oc3cc(O)c(CC=C(C)C)c(O)c3c(=O)c2c1CC=C(C)C [alpha-MANGOSTIN ],active
27,Cc1ccc(S(=O)(=O)N(C)C[C@H]2OCCCC[C@@H](C)Oc3ccc(NC(=O)Nc4ccc(F)cc4)cc3C(=O)N([C@@H](C)CO)C[C@H]2C)cc1,inactive
28,C[C@@H]1CN([C@H](C)CO)C(=O)c2cccc(NC(=O)Nc3cccc4ccccc34)c2O[C@@H]1CN(C)C(=O)Nc1ccc(C(F)(F)F)cc1,active

row,Compound,cytotoxicity call
1,CC(=O)N1Cc2cc(C(=O)NCC(F)(F)F)nc(-c3cccc(-c4cc5ccccc5o4)c3)c2[C@H]1CCO,inactive
2,CC[C@H](C)[C@H]1O[C@]2(C=C[C@@H]1C)C[C@@H]1C[C@@H](C/C=C(\C)[C@@H](O[C@H]3C[C@H](OC)[C@@H](O[C@H]4C[C@H](OC)[C@@H](NC(C)=O)[C@H](C)O4)[C@H](C)O3)[C@@H](C)/C=C/C=C3\CO[C@@H]4[C@H](O)C(C)=C[C@@H](C(=O)O1)[C@]34O)O2,active
3,Cn1nnc(NCc2ccccc2)n1,inactive
4,COc1ccc(S(=O)(=O)Nc2ccc3c(c2)CC(=O)N([C@@H](C)CO)C[C@@H](C)[C@@H](CN(C)Cc2ccncc2)O3)cc1,inactive
5,CC[C@@H](C)[C@H]1O[C@@]2(CC[C@@H]1C)C[C@H]1C[C@@H](CC=C(C)[C@@H](O[C@H]3C[C@@H](OC)[C@@H](O[C@H]4C[C@@H](OC)[C@@H](O)[C@@H](C)O4)[C@@H](C)O3)[C@@H](C)C=CC=C3CO[C@H]4[C@@H](O)C(C)=C[C@@H](C(=O)O1)[C@]34O)O2.CO[C@H]1C[C@@H](O[C@@H]2[C@@H](OC)C[C@@H](O[C@@H]3C(C)=CC[C@@H]4C[C@@H](C[C@@]5(CC[C@@H](C)[C@H](C(C)C)O5)O4)OC(=O)[C@@H]4C=C(C)[C@H](O)[C@@H]5OCC(=CC=C[C@@H]3C)[C@@]45O)O[C@@H]2C)O[C@@H](C)[C@@H]1O,active
6,C[C@@H]1CN([C@H](C)CO)C(=O)c2cc(NC(=O)C3CC3)ccc2O[C@H]1CN(C)S(=O)(=O)c1cccs1,inactive
7,C[C@@H]1CN([C@@H](C)CO)S(=O)(=O)c2ccc(C#C[C@@H](C)O)cc2O[C@H]1CN(C)C(=O)C1CCCCC1,inactive
8,C[C@H](CO)N1C[C@H](C)[C@H](CN(C)Cc2ccc(Cl)c(Cl)c2)Oc2ccc(NC(=O)Nc3ccc(F)cc3)cc2CC1=O,active
9,C[C@@H]1CN([C@@H](C)CO)C(=O)c2cc(NC(=O)C3CCCCC3)ccc2O[C@@H](C)CCCCO[C@@H]1CN(C)C(=O)Nc1cccc2ccccc12,inactive
10,CC(C)NC(=O)N(C)C[C@H]1OCCCC[C@@H](C)Oc2ccc(NC(=O)Nc3ccc(C(F)(F)F)cc3)cc2C(=O)N([C@@H](C)CO)C[C@H]1C,inactive
11,CC(C)NC(=O)N(C)C[C@@H]1OCCCC[C@H](C)Oc2ccc(NC(=O)C3CCCCC3)cc2C(=O)N([C@H](C)CO)C[C@@H]1C,inactive
12,C[C@H](CO)N1C[C@H](C)[C@@H](CN(C)CC2CCCCC2)Oc2c(NC(=O)c3ccc(-c4nccs4)cc3)cccc2C1=O,inactive
13,COc1ccc(S(=O)(=O)Nc2ccc3c(c2)C(=O)N([C@@H](C)CO)C[C@H](C)[C@@H](CN(C)Cc2ccc(C(F)(F)F)cc2)OCCCC[C@@H](C)O3)cc1,inactive
14,Cc1noc(C)c1NC(=O)N(C)C[C@H]1Oc2ccc(NS(=O)(=O)c3cn(C)cn3)cc2CC(=O)N([C@H](C)CO)C[C@H]1C,inactive
15,CCCCCCCCCC[C@@H](O)[C@H]1C=C[C@@H]2C(=O)N(c3ccccc3)C(=O)[C@@H]2N1Nc1ccc([N+](=O)[O-])cc1,active
16,C[C@H](CO)N1C[C@H](C)[C@H](CN(C)C(=O)Nc2ccc(C(F)(F)F)cc2)Oc2c(NC(=O)NC3CCCCC3)cccc2C1=O,inactive
17,O=C(C[C@H]1C[C@@H]2c3cc(NS(=O)(=O)c4ccc(F)cc4)ccc3O[C@@H]2[C@H](CO)O1)NC1CCCCC1,inactive
18,C[C@H]1CCN=C(N)S1,inactive
19,CCOC(=O)[C@H]1C/C=C/C[C@H](C(=O)OCC)C(=O)O[C@H]2[C@@H](OC)O[C@H](COC(=O)NCCCCCC(=O)NO)[C@@H](OC(=O)Nc3ccccc3)[C@@H]2OC1=O,inactive
20,C[C@@H]1CN([C@H](C)CO)C(=O)c2cccc(NC(=O)NC3CCCCC3)c2O[C@H]1CN(C)C(=O)Nc1ccc(C(F)(F)F)cc1,inactive
21,COc1ccccc1C#Cc1ccc2c(c1)O[C@@H](CN(C)Cc1ccncc1)[C@H](C)CN([C@H](C)CO)S2(=O)=O,active
22,C[C@H](CO)N1C[C@H](C)[C@H](CN(C)Cc2ccccc2)OCCCC[C@H](C)Oc2ccc(NC(=O)Nc3ccc(C(F)(F)F)cc3)cc2C1=O,active
23,COc1ccc(NC(=O)N(C)C[C@H]2OCCCC[C@H](C)Oc3ccc(NC(=O)C4CCCCC4)cc3C(=O)N([C@@H](C)CO)C[C@H]2C)cc1,inactive
24,Cc1ccc(S(=O)(=O)Nc2ccc3c(c2)C(=O)N([C@H](C)CO)C[C@@H](C)[C@H](CN(C)C(=O)Nc2ccc(F)cc2)OCCCC[C@@H](C)O3)cc1,active
25,C[C@@H]1CN([C@@H](C)CO)S(=O)(=O)c2ccc(C#CC(C)(C)O)cc2O[C@@H]1CN(C)Cc1ccc(F)cc1,inactive
26,NC(=O)c1ccco1,inactive
27,C[C@@H]1CN([C@@H](C)CO)C(=O)c2cc(-c3cccc(C#N)c3)cnc2O[C@@H]1CN(C)C(=O)C1CCOCC1,inactive
